The results in this text go back to PubChem BioAssay AID504406 (Broad Institute, 2011).

The structures appear in SMILES notation. Hit rate of the full screen: of about 320,000 compounds, about 190 (0.059%) were called active. Rule as the data show it: active = inhibition above about 10% (passing the limit was not always enough); inconclusive = no clear call, values can overlap the other calls. This excerpt belongs to a sample that is enriched for actives.

For this experiment, the target named is UDP-galactopyranose mutase (Mycobacterium tuberculosis (strain ATCC 25618 / H37Rv)) (UniProt P9WIQ1). Description: M. tuberculosis UGM enzyme inhibitors, primary screen, biochemical, fluorescence polarization, single point (AID 504406). The note with it: purified UGM, fluorescence polarization probe displacement; at 10 µM; hits give high values. A general note: In fluorescence polarisation assays a small probe gives low polarisation when free and higher when bound to something large.
Sequence of UDP-galactopyranose mutase (Mycobacterium tuberculosis (strain ATCC 25618 / H37Rv)) (P9WIQ1 whole entry, looked up): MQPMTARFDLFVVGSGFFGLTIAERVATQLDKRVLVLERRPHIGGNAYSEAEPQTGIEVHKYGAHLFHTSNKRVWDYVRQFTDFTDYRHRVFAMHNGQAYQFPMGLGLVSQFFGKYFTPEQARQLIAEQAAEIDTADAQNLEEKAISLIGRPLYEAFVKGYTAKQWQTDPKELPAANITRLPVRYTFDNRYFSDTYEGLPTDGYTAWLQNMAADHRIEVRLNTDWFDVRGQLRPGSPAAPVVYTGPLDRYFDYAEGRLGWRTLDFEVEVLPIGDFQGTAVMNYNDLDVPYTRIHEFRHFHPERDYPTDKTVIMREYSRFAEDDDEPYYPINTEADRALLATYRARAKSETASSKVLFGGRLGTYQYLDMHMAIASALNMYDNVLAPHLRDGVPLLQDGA
As for `CCSC1(SCC)N=C(N)C2(C#N)C(c3ccccc3)NC(C)=CC12C#N` (configuration not stated), the inhibition was 0.444% (inactive).

`NS(=O)(=O)c1ccc(NC(=O)COC(=O)C2(c3ccc(F)cc3)CCCC2)cc1`: the inhibition is -2.39% (inactive).

On to `O=C(NCc1cccnc1)Nc1cccc(NC(=O)NCc2cccnc2)c1F`, for which the inhibition was -4.12% (inactive).

For the compound `Cn1c(=O)[nH]c(=O)c2c1nc(NCCCn1ccnc1)n2Cc1cccc(Br)c1`, the inhibition was 1.02% (inactive).

On to `CC(=O)c1nn(-c2cccc(Br)c2)cc1C(=O)c1cccc2ccccc12`, for which the inhibition was 2.24% (inactive).

With `COC(=O)C[n+]1cccc2ccccc21`, the inhibition is 13.9% (active).

Turning to `COc1cccc(C2=CC(=O)C[C@H](c3ccc(OC)c(OC)c3)C2)c1`, the inhibition was -3.83% (inactive).

For the compound `COc1ccc(CCN2C(=O)c3[nH]nc(-c4ccccc4O)c3C2c2ccc(C)cc2)cc1OC` (configuration not stated), the inhibition was 2.57% (inactive).

Consider `Cc1ccc(C2(c3ccc(C)cc3)NC(=O)N(Cc3c(C)noc3C)C2=O)cc1`, for which the inhibition was 2.04% (inactive).

Turning to `Cc1noc(C)c1S(=O)(=O)Nc1ccc(C(=O)O)cc1`, the inhibition was -2.83% (inactive).

On to `Cc1ccc2c(CC(=O)NCc3cccs3)coc2c1`, for which the inhibition is -2.27% (inactive).

As for `CCCn1nnnc1NCc1ccc(CC)cc1`, the inhibition was -1.05% (inactive).

For `CCN(CC)CCn1cnc2c1c(=O)n(CCOC(=O)c1cc(OC)c(OC)c(OC)c1)c(=O)n2C`, the inhibition was 0.786% (inactive).

Turning to `O=C(CCCN1C(=O)c2ccccc2C1=O)Oc1ccc(Cl)cc1`, the inhibition is 1.46% (inactive).

Consider `CCN(CC)S(=O)(=O)c1ccc(N2CCCC2)c(NS(=O)(=O)c2cccs2)c1`, for which the inhibition was -0.858% (inactive).

Consider `Cc1ccc(-c2nn(-c3cccc(F)c3)cc2CNCCc2ccncc2)o1`, for which the inhibition is -3.08% (inactive).

In the case of `CCOCCN(C=O)c1cccc(OC)c1`, the inhibition is -2.42% (inactive).

As to `O=C1CCc2cc(S(=O)(=O)Nc3ccc(C(F)(F)F)cc3)cc3c2N1CC3`, the inhibition is -0.849% (inactive).

For the compound `CCOc1ccc(CCNC(=O)COC(=O)c2ccc(F)c(S(=O)(=O)N3CCOCC3)c2)cc1OCC`, the inhibition is 0.417% (inactive).

As for `COc1ccc(OC)c(C2N(c3ccccn3)C(=O)C3CCCN32)c1` (configuration not stated), the inhibition was -1.67% (inactive).

Consider `CNC[C@@H]1Oc2c(NS(C)(=O)=O)cccc2C(=O)N([C@@H](C)CO)C[C@H]1C`, for which the inhibition was -0.151% (inactive).

Regarding `CC(C(=O)O)N1C(=O)c2cccc3cccc1c23` (configuration not stated), the inhibition was 3.93% (inactive).

With `CCOC(=O)c1cc2c(ccn2C)n1CC(=O)N1CCC(C)CC1`, the inhibition is -2.05% (inactive).

In the case of `COc1cccc(NC(=S)N(CCc2c(C)[nH]c3ccccc23)Cc2ccco2)c1`, the inhibition was 5.05% (inactive).

Regarding `Cc1cc(C)cc(N(CC(=O)NCC2CCCO2)S(=O)(=O)c2c(C)noc2C)c1` (configuration not stated), the inhibition is -1.07% (inactive).

For `S=C(NCCc1ccccc1)N1CCn2cccc2C1c1ccncc1` (configuration not stated), the inhibition is 0.92% (inactive).

Consider `CCN(C(=O)CSc1cccc[n+]1[O-])c1ccccc1`, for which the inhibition was 1.75% (inactive).

Take `COCCCNC(=O)c1ccc(CNS(=O)(=O)c2ccc(NC(C)=O)cc2)cc1`: the inhibition is 0.487% (inactive).

Take `Clc1ccc(-c2cc(COc3ccccc3)no2)cc1Cl`: the inhibition was 2.39% (inactive).

Regarding `C(=C\c1ccccc1)/CSc1nnc(-c2cccnc2)n1Cc1ccco1`, the inhibition is 1.26% (inactive).

For the compound `COc1cc(S(=O)(=O)N(Cc2cccs2)C2CC2)ccc1-n1cnnn1`, the inhibition was -0.867% (inactive).

Regarding `COc1cccc(NC(=O)Nc2nnc(N3CCCCC3C)s2)c1` (configuration not stated), the inhibition was -1.07% (inactive).

Regarding `CC(CCc1ccccc1)NCC(O)c1cccc([N+](=O)[O-])c1` (configuration not stated), the inhibition is -0.221% (inactive).

Regarding `O=C1CCC(C(=O)N2CCN(c3ccccc3Cl)CC2)CN1CC1CCCCC1` (configuration not stated), the inhibition is 0.849% (inactive).

As for `C=CC[C@@H](CC(=O)NCCO)C(=O)N[C@H](C)COC(=O)[C@@H](CC=C)CC(=O)OC(C)(C)C`, the inhibition was -0.634% (inactive).

For the compound `CC(=O)C1=C(O)C(=O)N(c2ccc(S(N)(=O)=O)cc2)C1c1ccccc1F` (configuration not stated), the inhibition is 3.63% (inactive).

`Cc1ccc(C(O)P(=O)(OC(C)C)c2ccc(N(C)C)cc2)cc1` (configuration not stated): the inhibition is -1.46% (inactive).

One may read the inhibition as the change of the read-out against control, counted positive when it falls.
